# Measurements reported in PubChem BioAssay (NCATS).
# Records with an inconclusive call do not appear. A call without a number means that no potency is given here. The source made the active and inactive calls. The call rests on the fitted dose curve; in most records, active means well fitted activation curve with a large enough effect; inconclusive means small, poorly fitted or top-dose-only effect; inactive means flat fitted curve, though single readings scatter.
# Test: Cellular Toxicity (caspase-3) SK-N-SH (AID 661);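 further: cells exposed to compound for 16 hours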
# Conditions: SK-N-SH caspase-3 activation, qHTS, DMSO as zero, staurosporine as full; series mostly up to 91.7 µM
# Method in brief: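 Luminescent Caspase-Glo 3/7 read-out after 16 hr compound exposure of SK-N-SH neuroblastoma cells at 37 °C. Signal increase normalized to DMSO (basal) and 10 uM staurosporine (100%); AC50 from Hill equation fits of qHTS concentration-response data.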
row,Structure (SMILES),outcome
1,C=Cc1ccccc1Cl,inactive
2,c1ccc2c(c1)c1cccc3ccc4cccc2c4c31,inactive
3,Cc1cccc([N+](=O)[O-])c1C,inactive
4,CCO[Si](CCCN)(OCC)OCC,inactive
5,Clc1cc(Cl)c(Cl)cc1Cl,inactive
6,CCO,inactive
7,Clc1cc(Cl)c(Cl)c(Cl)c1Cl,inactive
8,c1ccc2c(c1)[nH]c1ccccc12,inactive
9,CCC(C)c1ccccc1O (stereo unspecified),inactive
10,CCCCOCCO,inactive

# Test: Cellular Toxicity (caspase-3) H-4-II-E (AID 663);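 further: cells exposed to compound for 16 hr before readout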
# Conditions: H-4-II-E rat hepatoma; Potency: caspase-3 activation; series mostly up to 92.2 µM
# Method in brief: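 Caspase 3/7 activation measured by luminescent aminoluciferin substrate cleavage after 16 hr compound treatment of H-4-II-E cells in complete medium. Increase normalized between DMSO (basal) and 100 uM tamoxifen (100%); Hill-equation AC50 from concentration-response.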
row,Structure (SMILES),Potency
1,CCCN(CCC)C(=O)SCC,inactive
2,COc1ccc2nc(N)sc2c1,inactive
3,ClCCCl,inactive
4,CCC(O)OC(O)CC (stereo unspecified),inactive
5,C=Cc1ccccc1Cl,inactive
6,c1ccc2c(c1)c1cccc3ccc4cccc2c4c31,inactive
7,Cc1cccc([N+](=O)[O-])c1C,inactive
8,CCCCCCCCO,inactive
9,CC(C)=CCCC(C)CCO (stereo unspecified),inactive
10,O=[N+]([O-])c1cccc(Cl)c1Cl,inactive
11,CCO[Si](CCCN)(OCC)OCC,inactive
12,Clc1cc(Cl)c(Cl)cc1Cl,inactive
13,CCO,inactive
14,Clc1cc(Cl)c(Cl)c(Cl)c1Cl,inactive
15,CCCCC(CC)CN (stereo unspecified),inactive
16,O=NO,inactive
17,c1ccc2c(c1)[nH]c1ccccc12,inactive
18,OCCNCCO,inactive
19,Nc1ccc(Cl)cc1Cl,inactive
20,CCC(C)c1ccccc1O (stereo unspecified),inactive
21,CC1=CC(C)(C)Nc2ccccc21,inactive
22,CN(C)C=O,inactive
23,Cc1ccc(N)c([N+](=O)[O-])c1,inactive
24,CCCCOCCO,inactive
25,CC(=O)OC/C=C(\C)CCC=C(C)C,inactive

# Test: Cellular Toxicity (caspase-3) Hek293 (AID 664);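 further: cells exposed to compound for 16 h at 37 °C before readout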
# Conditions: HEK293 caspase-3 activation, DMSO = 0%, 100 µM tamoxifen = 100%; series mostly up to 92.2 µM
# Method in brief: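 Luminescent Caspase-Glo 3/7 readout (aminoluciferin release) in HEK293 cells after 16 h compound treatment, 37 °C. Normalization: DMSO = basal, 100 uM tamoxifen = 100% stimulation. Concentration-response fitted with standard Hill equation for AC50.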
row,Structure (SMILES),outcome
1,CCCN(CCC)C(=O)SCC,inactive
2,COc1ccc2nc(N)sc2c1,inactive
3,ClCCCl,inactive
4,CCC(O)OC(O)CC (stereo unspecified),inactive
5,C=Cc1ccccc1Cl,inactive
6,c1ccc2c(c1)c1cccc3ccc4cccc2c4c31,inactive
7,Cc1cccc([N+](=O)[O-])c1C,inactive
8,CCCCCCCCO,inactive
9,CC(C)=CCCC(C)CCO (stereo unspecified),inactive
10,O=[N+]([O-])c1cccc(Cl)c1Cl,inactive
11,CCO[Si](CCCN)(OCC)OCC,inactive
12,Clc1cc(Cl)c(Cl)cc1Cl,inactive
13,CCO,inactive
14,C=CC(=O)OCCOCCOCCOCCOC(=O)C=C,inactive
15,Clc1cc(Cl)c(Cl)c(Cl)c1Cl,inactive
16,CCCCC(CC)CN (stereo unspecified),inactive
17,O=NO,inactive
18,c1ccc2c(c1)[nH]c1ccccc12,inactive
19,OCCNCCO,inactive
20,Nc1ccc(Cl)cc1Cl,inactive
21,CCC(C)c1ccccc1O (stereo unspecified),inactive
22,CC1=CC(C)(C)Nc2ccccc21,inactive
23,CN(C)C=O,inactive
24,Cc1ccc(N)c([N+](=O)[O-])c1,inactive
25,CCCCOCCO,inactive
26,CC(=O)OC/C=C(\C)CCC=C(C)C,inactive
